# PubChem BioAssay AID2546 (National Center for Advancing Translational Sciences (NCATS), 2010)
# Out of some 310,000 compounds screened, about 11,000 (3.5%) were called active. Where a call stands in place of a potency, no number is given. About 8% were inconclusive and are not listed. The full list was thinned out, with actives kept by preference. A number with no mark means an inactive call. The call rests on the fitted dose curve; in most records, active means well fitted inhibition curve with a large enough effect; inconclusive means small, poorly fitted or top-dose-only effect, or effect the other way; inactive means flat fitted curve, though single readings scatter.
# Assay: VP16 counterscreen qHTS for inhibitors of ROR gamma transcriptional activity;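 further: Gal4-VP16 expression switched on by copper sulfate through the metallothionein promoter; nearly all actives have a fitted effect of over 50% in size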
# Conditions: Drosophila S2 Gal4-VP16 UAS-luciferase, luminescence, 20 h; series mostly up to 53.6 µM
# Potency means the concentration at half of the fitted maximal effect.
SMILES,Potency,"activity, negative = inhibition"
O=C(Nc1nc(-c2cccnc2)cs1)c1ccccc1F,inactive,–
CCOc1c(OC)cccc1C(=O)NCC1(c2ccccc2)CCCC1,inactive,–
Cc1ccc(OCC(=O)Nc2ccc3oc(=O)ccc3c2)cc1C,inactive,–
COc1ccc(OC)c(Nc2nc(-c3ccc(O)c(O)c3)cs2)c1,8.91 µM (active),–
CCN(Cc1ccncc1)C(=O)c1cccc(S(=O)(=O)N2CCOCC2)c1,inactive,–
COC(=O)CN1C(=O)C(C)(C)Oc2ccc(C(=O)Nc3cccc(OC)c3)cc21,inactive,–
CN(c1ccccc1)S(=O)(=O)c1ccc(NC(=O)COc2ccccc2)cc1,inactive,–
COc1cc2c(cc1OC)/C(=C/C(=O)c1ccc(NC(C)=O)cc1)NCC2,inactive,–
Cc1cc(NC(=O)c2cnn3cccnc23)n(-c2ccccc2)n1,inactive,–
CC(=O)N1c2ccc(S(=O)(=O)N3CCCC(C(=O)Nc4cccc(Cl)c4)C3)cc2CC1C (configuration not stated),inactive,–
CCOC(=O)c1c(C)[nH]c(C(=O)NCc2ccccc2OC)c1C,inactive,–
CC(C)(C)C(=O)NC1CC2CCCC(C1)N2C(=O)Nc1ccccc1F (configuration not stated),inactive,–
COCCN1CCN(C(=O)c2cc(COc3ccc(F)cc3Cl)on2)CC1,inactive,–
CC(C)(C)c1cc[n+](-c2[nH]c(=O)sc2/C=N/N=C(\[O-])c2ccccc2)cc1,inactive,–
S=C(NNC(=S)NC1CC2CCC1C2)NC1CC2C=CC1C2 (configuration not stated),inactive,–
CCCC[C@]12Cc3cc(OC)c(OC)cc3C(O1)C1=C(CC3(CCCCC3)OC1=O)O2,–,7.46% [at 10 µM]
Cc1ccnc(SCC(N)=O)n1,inactive,–
COc1cccc(-c2cccc(NC(=O)C3CCN(C4CCC4)CC3)c2)c1,inactive,–
CC(C)CCNc1nc(N2CCCC2)c2c(c1C#N)CCN(C)C2,11.2 µM (active),–
O=C(NC(=S)N1CCCCC1c1cccnc1)c1ccccc1 (configuration not stated),4.47 µM (active),–
Cc1cc(Cl)c(S(=O)(=O)NCc2cccnc2)cc1OCC(N)=O,inactive,–
Cc1cc(-c2n[nH]c(=S)n2-c2ccc(C)c(C)c2)no1,inactive,–
C(=N\n1cnnc1)/c1cccnc1,inactive,–
Cc1cc2[nH]ncc2cc1NC(=S)NC(=O)c1ccccc1,inactive,–
CCc1ccccc1NC(=O)c1ccc2snnc2c1,inactive,–
COc1ccccc1CNC(=O)c1ccc(N(C)S(=O)(=O)c2ccc(C)cc2)cc1,inactive,–

SMILES,Potency,"activity, negative = inhibition"
CCOc1ccc(-n2c(SCC(=O)OC)nc3sc4c(c3c2=O)CCN(C)C4)cc1,inactive,–
COc1ccc(CN(C)C(=O)c2cc(-c3ccc(C)cc3C)nc3ccccc23)c(OC)c1OC,inactive,–
CCOC(=O)Cc1csc(NC(=O)CN(C)S(=O)(=O)c2ccc3c(c2)CCC(=O)N3)n1,11.2 µM (active),–
CCCNC(=O)c1cnc(-c2ccccc2)nc1-c1ccccc1,inactive,–
Cc1ccc(CN2CCNC(=O)C2CC(=O)NCc2csc(C(C)C)n2)cc1 (configuration not stated),inactive,–
O=C(Nc1cccc(S(=O)(=O)N2CCCCC2)c1)c1ccc2c(c1)OCO2,inactive,–
COc1ccc(C/C(N)=N/OC(=O)c2ccco2)cc1OC,inactive,–
CC1=NN(C(=O)CCc2ccccc2O)C(O)(C(F)(F)F)C1 (configuration not stated),12.6 µM (active),–
COC(=O)C1(O)CC(C(C)C)=NN1C(=O)c1ccc(Cl)cc1 (configuration not stated),inactive,–
COc1ccccc1-c1sc2ccccc2c1-c1ccc(C(C)=O)cc1,inactive,–
COC(=O)c1cc(NC(=O)c2cccnc2)ccc1N1CCOCC1,inactive,–
O=C1CCN(C(=S)NCCc2ccccc2)CC1,inactive,–
CCC(=O)NCCc1nc2ccccc2n1CC,inactive,–
O=C(CN1CCN(C(=O)C2CCCO2)CC1)Nc1c(Cl)cccc1Cl (configuration not stated),inactive,–
O=C(c1cc2ccccc2o1)N1CCN(c2cccc(C(F)(F)F)c2)CC1,inactive,–
COc1cc(SC)ccc1C(=O)Nc1nc(C)cs1,3.98 µM (active),–
Cc1csc(NC(=O)CSc2nnc(-c3cccnc3)o2)n1,inactive,–
COc1cc(C)c(C)cc1S(=O)(=O)N1CCCc2ccccc21,inactive,–
COc1ccccc1-c1nc(SC)n[nH]1,inactive,–
COc1ccc2[nH]c(=O)c(CN(Cc3cccnc3)S(=O)(=O)c3ccccc3F)cc2c1,inactive,–
COc1ccc2[nH]c3nc(SCC(=O)NC4CC4)nnc3c2c1,inactive,–
CN1C/C(=C/c2cccs2)C(=O)/C(=C\c2cccs2)C1,inactive,–
Cc1cccc([C@@H]2[C@@H]3C(=O)N(Cc4ccccc4)C(=O)[C@@H]3[C@]3(C)C(=O)N(c4ccc(Br)cc4)C(=O)N23)c1,inactive,–
O=S(=O)(/C=C/c1ccccc1)N1CCNCC1,inactive,–
COc1ccc(/C=N/NC(=O)Nc2ccc3nsnc3c2)c(OC)c1,inactive,–
Cc1csc(-c2coc3cc(O[C@@H]4O[C@H](CO)[C@@H](O)[C@@H](O)[C@H]4O)ccc3c2=O)n1,15.8 µM (active),–

SMILES,Potency,"activity, negative = inhibition"
Cn1nccc1C(=O)NC1CCCc2c1cnn2-c1ccc(F)cc1F (configuration not stated),0.891 µM (active),–
C=CCn1c(-c2ccc3[nH]c(C)c(C)c3c2)n[nH]c1=S,12.6 µM (active),–
O=C(Nc1ccccc1N1CCCCC1)c1cccc(F)c1,inactive,–
Cc1cccc(NC(=S)NCc2ccc3[nH]c4c(c3c2)CCCC4)c1,7.08 µM (active),–
COc1ccc(C)cc1NC(=O)C(OC(=O)c1cccc(S(=O)(=O)N(C)c2ccccc2)c1)c1ccccc1 (configuration not stated),inactive,–
CC(=O)c1ccc(NC(=O)c2sc3nc4n(c(=O)c3c2C)CCCCC4)cc1,inactive,–
Cn1sc(NC(=O)c2ccccc2)nc1=O,inactive,–
O=C(/C=C/c1ccccc1[N+](=O)[O-])NCC1CCCO1 (configuration not stated),inactive,–
O=C(O)c1ccccc1C(=O)Nc1nc(-c2ccccc2)cs1,inactive,–
CCC(C)C(=O)Nc1ccccc1N1CCN(c2ccc(F)cc2)CC1 (configuration not stated),inactive,–
CNC[C@H](CC1CCCCC1)NC[C@H](NCCC1CCCC1)[C@H](C)O,inactive,–
O=C1CC(Sc2ncn[nH]2)C(=O)N1c1ccccc1 (configuration not stated),inactive,–
CC(C)c1nc(SCC(=O)Nc2cccc(C(=O)O)c2)c2c3c(sc2n1)CCCC3,inactive,–
COc1ccc(C(=O)NC(=S)Nc2ccccc2N2CCN(S(C)(=O)=O)CC2)cc1OC,inactive,–
O=c1oc2ccccc2cc1-c1csc(Nc2ccc(O)cc2)n1,inactive,–
Cc1ccc(/C=N\n2c(-c3ccccc3)n[nH]c2=S)s1,8.91 µM (active),–
COc1cc(OC)c2c(-c3cccc(-c4cccc(N)c4)c3)cc(=O)oc2c1,10 µM (active),–
CC(C)C[C@H]1CN=C(Nc2ccccc2)N1CC1CCCCC1,inactive,–
COc1ccc(NS(=O)(=O)c2ccc(NC(=S)NC(=O)CC(C)C)cc2)cc1,inactive,–
CC1CC(=S)Nc2ccccc2N1Cc1ccccc1 (configuration not stated),3.16 µM (active),–
O=C(Nc1nnc(-c2ccco2)o1)c1ccc(S(=O)(=O)N2CCOCC2)cc1,5.62 µM (active),–
Cn1c(=O)c2c(nc(NCc3ccccc3)n2CC(N)=O)n(C)c1=O,inactive,–
CCCOc1ccc(C(=O)NCCc2ccccc2)cc1,14.1 µM (active),–
CCOc1ccc(N(CC(=O)Nc2cccc(OC)c2)S(C)(=O)=O)cc1,inactive,–
Cc1cnc(C(=O)Oc2cccc(Cl)c2Cl)cn1,inactive,–
CCOC(=O)C(C)n1cnc2c(nnn2-c2cccc(OC)c2)c1=O (configuration not stated),inactive,–

SMILES,Potency,"activity, negative = inhibition"
FC(F)(F)c1cccc(N/N=C/c2ccccc2)c1,inactive,–
CC(=O)Nc1ccc(NC(=O)CN2C(=O)COc3ccc(S(=O)(=O)N4CCCCC4)cc32)cc1,inactive,–
CC(C)C[C@@H](NC(=O)[C@H]1CCCN1C(=O)Cc1ccccc1)C(N)=O,inactive,–
c1coc(CNc2ncnc3ccccc23)c1,10 µM (active),–
O=C(Oc1ccc(-c2nc(-c3ccccn3)no2)cc1)c1ccccc1,6.31 µM (active),–
Cc1cc(C)nc(N/N=C/c2c(CO)cnc(C)c2O)n1,inactive,–
CC(C)NC(=O)COCc1cc(-c2ccc3c(c2)OCO3)on1,inactive,–
COc1ccccc1Cc1nc(-c2ccc(C)cc2)no1,inactive,–
C/C(=N\NC(=S)NCc1ccccc1)C1CCCCC1,1 µM (active),–
COc1ccc(-c2nnc(NC(=O)CS(=O)(=O)c3ccc(Cl)cc3)o2)c(OC)c1,inactive,–
Cc1cc(NC(=O)CCC(=O)N(Cc2ccccc2)C(C(=O)NC2CCCC2)c2ccc(C)o2)no1 (configuration not stated),inactive,–
O=C1N=C(N2CCc3ccccc3C2)S/C1=C\c1ccc(O)cc1,1.58 µM (active),–
COc1ccc(NC(=O)CN(C)C(=O)CNC(=O)C2CCCCC2)cc1,inactive,–
CCCn1c(C(Cc2ccccc2)NC(=O)COC)nc2ccccc21 (configuration not stated),inactive,–
COc1ccc(CNc2nccs2)cc1,inactive,–
COc1ccc(Cc2nc(-c3ccccn3)no2)cc1OC,inactive,–
Cc1ccc(/C=C2\SC(=S)N(CCC(=O)Nc3ccc(O)cc3)C2=O)cc1,inactive,–
Cn1cccc1/C=N/NC(=O)CNc1cccc2ccccc12,inactive,–
O=C(C1CC(=O)N(c2ccc(Br)cc2)C1)N1CCCC1 (configuration not stated),inactive,–
COc1ccc(NC(=O)CN2C(=O)COc3ccc(S(=O)(=O)N4CCOCC4)cc32)cc1,inactive,–
Cc1cccc(N(C)C(=O)CN2C(=O)COc3ccc(S(=O)(=O)N4CCCCCC4)cc32)c1,inactive,–
CC1CCN(C(=S)NC(=O)c2ccccc2Br)CC1,3.55 µM (active),–
N#Cc1ccc(C2N=C(c3ccccc3)NO2)cc1 (configuration not stated),inactive,–
CCc1nn(CCCC(=O)Nc2ccc(C)c(C)c2)c(=O)c2cc3occc3n12,inactive,–
